Screens: PubChem BioAssay, Pan Lab, Icahn School of Medicine at Mount Sinai
RBX1-CUL1 inh = inhibitors of human ROC1-CUL1 ubiquitin ligase activity | in vitro K48 di-Ub FRET, acceptor:donor ratio, 45 min | inhibition, % at 10 µM | 0.6% of 140,000 active | AID 1347404, 2020; in the data active means inhibition above about 25%
Active calls of the source: *. The entries come from a sample that favours hits as a whole.

SMILES	RBX1-CUL1 inh
O=C1C=CC2(c3ccccc3-c3ccccc32)S(=O)(=O)C1	61*
CCN=C1CC=C(Br)C=C(C(=O)/C=C/c2ccc(OC)c(OC)c2)C1=O	-6
CCOc1ccc(OCC)c(N2C(=O)NC(=O)/C(=C\c3ccc(Br)o3)C2=O)c1	76*
Cc1ccc(OC2CCN(Cc3ccncc3)CC2)c(C(=O)N2CCSCC2)c1	-3
O=C(c1cn[nH]c1)N1CCCC(Cn2cc(Cc3ccccc3)nn2)C1 (centres undefined)	1
Cc1ccc(N2C(=O)/C(=C/c3cn(CC(=O)O)c4ccccc34)C(=O)NC2=S)c(C)c1	54*
CCCCc1ccc(-n2nc3cc(Cl)c(NC(=O)c4ccc(OC)cc4)cc3n2)cc1	-4
Cc1cc(NC(=O)COc2ccc(Cl)cc2)no1	0
Nc1cc(N)cc(C(=O)NC2CCCCC2)c1	1
CN(C)CCOc1ccc2c(c1)C(=O)c1ccccc1CS2	101*
Cc1cccc(C(=O)N2CCN(C(c3ccccc3)c3ccccc3)CC2)c1	-1
Cc1ccc(N=CC2CCCCC2=O)c(C)c1 (centres undefined)	-13
CCOC(=O)c1sc(NC(=O)c2c(Br)cnn2CC)c(C(=O)OCC)c1C	-3
C/C=C(\SC)S(=O)(=O)c1ccc(C)cc1	4
C=CCN1C(=O)/C(=C\c2cccc(OCc3ccc(F)cc3)c2)C(=O)NC1=S	1
O=C1C(Oc2ccccc2)C2(c3ccccc3)CC(c3ccc(Cl)cc3)Sc3ccccc3N12 (centres undefined)	-7
Cc1ccc(N2C(=O)/C(=C/c3ccc(Br)cc3)C(=O)N(c3ccccc3)C2=S)cc1	-3
Cc1ccc(NC(=O)c2sc3nc(-c4ccccc4)cc(-c4ccc(C)cc4)c3c2N)cc1	0
O=C1/C(=C/c2ccccc2)N(Cc2ccccc2)Cc2ccccc21	-15
CCOC(=O)C1=C(c2ccccc2)N=c2s/c(=C\c3ccc([N+](=O)[O-])o3)c(=O)n2C1c1cccc(OC)c1 (centres undefined)	-5
N#Cc1c(SCC(=O)c2ccc(F)cc2)nc2c(c1-c1cccnc1)CCC2	5
Cc1ccc(Cl)cc1-c1ccc(/C=C2/C(=O)NC(=S)N(c3ccc(F)cc3)C2=O)o1	46*
COC(=O)C(NC(=O)Cc1ccccc1)(Nc1ncc(C(F)(F)F)cc1Cl)C(F)(F)F (centres undefined)	-5
c1ccc(COc2ccc(OCc3ccccc3)cc2)cc1	2
COc1cc(/C=C2\SC(=O)N(Cc3ccc(F)cc3)C2=O)c(Br)cc1OCC(=O)O	9
SMILES	RBX1-CUL1 inh
C=CCn1c(CNc2cccc3ccccc23)nnc1SC(C)C(=O)N/N=C/c1ccc(OC)cc1OC (centres undefined)	42*
O=C(O)Cc1ccccc1Sc1ccc(Cl)cc1	-12
Cc1cccc(C(=O)Nc2ccc(C)cc2O)c1	-4
CCN=C1CC=CC=C(C(=O)/C=C/c2ccc(C(F)(F)F)cc2)C1=O	-9
O=C(Cn1ncc(N2CCCCC2)cc1=O)c1ccc2c(c1)OCCO2	2
NC(=O)c1ccccc1NC(=O)c1ccc(OCC2CCCO2)c(Br)c1 (centres undefined)	16
C(=C\c1cc(-c2cccs2)nc2ccc3ccccc3c12)/c1cccs1	12
O=C1Nc2ccccc2/C1=C/c1ccc(-c2cccc(C(=O)O)c2)o1	16
O=C1Oc2cccnc2C(=O)C1C(c1ccc(Cl)cc1)C1C(=O)Oc2cccnc2C1=O (centres undefined)	38*
O=C(c1ccco1)N1CCN(C(=O)C2CCN(c3ccccc3)C2=O)CC1 (centres undefined)	0
COC(=O)/C(=C1/C(=O)N(c2ccccc2)N=C1C)C(F)(F)F	39*
CCc1ccc(NC(=O)N(Cc2c[nH]c3ccccc23)C2CCCCCC2)cc1	7
O=C1C=NN(Cc2ccc(Br)cc2Br)C(Cl)N1 (centres undefined)	1
CC1(N2CCOCC2)C(=O)c2ccccc2C1=O	0
